HP1b binding inh: HTS for Inhibitors of HP1-beta Chromodomain Interactions with Methylated Histone Tails. Chromobox protein homolog 1 (Homo sapiens), P83916. AlphaScreen HP1-beta / biotin-H3K9me3 peptide binding. Potency, µM (titrated, usually from 114 µM), without a hit: top-dose activity change, negative = inhibition, most hits filed as inhibitors. 390,000 compounds, 0.56% hits; further: potency means the concentration at half of the fitted maximal effect; nearly all actives have a fitted effect of over 70% in size
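HP1-beta protein (50 nM final) preincubated 30 min at room temperature with biotinylated H3(1-18)K9me3 peptide (50 nM) in PBS pH 7.4, 0.01% Tween-20, then compound added for 30 min. AlphaScreen streptavidin donor/nickel chelate acceptor beads (10 ug/mL final), 30 min dark, luminescence read.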
G9a inh-1: qHTS Assay for Inhibitors of Histone Lysine Methyltransferase G9a; Histone-lysine N-methyltransferase EHMT2 (Homo sapiens), Q96KQ7; G9a H3K9 monomethylation, AlphaScreen, 2 h; Potency, µM (highest dose often 102 µM), inactives show top-dose activity, negative = inhibition, usual class: inhibitors; 350,000 compounds, 8.8% hits; AID 504332, 2011; further: potency means the concentration at half of the fitted maximal effect; on the % scale 0 is the no-effect control and ±100 the full control effect; nearly all actives have a fitted effect of over 75% in size
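G9a (20 nM) was preincubated 15 min with compound, then reacted 2 h at room temperature with 500 nM biotin-H3K9 peptide and 20 µM SAM. Monomethyl-H3K9 detected by AlphaScreen using anti-H3K9me1 antibody.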
BAZ2B block: qHTS Assay for Inhibitors of BAZ2B; 360,000 compounds, 4.4% hits; Bromodomain adjacent to zinc finger domain protein 2B (Homo sapiens), Q9UIF8; Potency, µM (top dose mostly 114 µM), inactives show at the top dose activity change, negative = inhibition, hits mostly inhibitors; AlphaScreen BAZ2B-H3K14Ac peptide displacement; further: potency means the concentration at half of the fitted maximal effect; on the % scale 0 is the no-effect control and ±100 the full control effect; nearly all actives have a fitted effect of over 60% in size
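Multi-concentration screen (max 110 uM) measuring displacement of acetylated histone H3 peptide from BAZ2B by AlphaScreen, using 50 nM protein, 50 nM peptide and 10 ug/mL streptavidin donor plus Ni-chelate acceptor beads.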
GLS inh: qHTS for Inhibitors of Glutaminase (GLS); GLS enzymatic activity, qHTS titration; Potency, µM (top dose mostly 45.5 µM), inactives show top-dose activity change, negative = inhibition, most hits filed as inhibitors; 410,000 compounds, 0.21% hits; AID 624170, 2012; further: potency means the concentration at half of the fitted maximal effect; on the % scale 0 is the no-effect control and ±100 the full control effect
Target sequence (O94925 whole entry, looked up): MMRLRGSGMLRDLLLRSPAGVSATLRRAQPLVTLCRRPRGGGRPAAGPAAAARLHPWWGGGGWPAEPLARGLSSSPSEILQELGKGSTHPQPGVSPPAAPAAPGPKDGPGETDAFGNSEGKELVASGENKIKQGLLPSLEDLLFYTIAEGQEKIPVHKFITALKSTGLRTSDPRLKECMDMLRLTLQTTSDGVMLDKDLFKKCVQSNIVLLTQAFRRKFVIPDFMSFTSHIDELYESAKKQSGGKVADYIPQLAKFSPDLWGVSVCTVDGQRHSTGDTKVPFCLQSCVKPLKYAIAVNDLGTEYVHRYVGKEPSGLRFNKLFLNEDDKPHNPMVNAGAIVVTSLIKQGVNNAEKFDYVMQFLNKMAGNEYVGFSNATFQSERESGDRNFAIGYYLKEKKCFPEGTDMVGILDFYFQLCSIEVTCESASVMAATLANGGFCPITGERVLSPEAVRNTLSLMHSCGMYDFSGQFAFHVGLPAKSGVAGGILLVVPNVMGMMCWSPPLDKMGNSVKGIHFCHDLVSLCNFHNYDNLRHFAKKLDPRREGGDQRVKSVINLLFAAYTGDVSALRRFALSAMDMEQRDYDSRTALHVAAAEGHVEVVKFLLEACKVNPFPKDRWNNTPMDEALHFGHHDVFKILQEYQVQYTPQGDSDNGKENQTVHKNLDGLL
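Coupled fluorescence readout: glutamate oxidase/HRP/Amplex Red detect glutamate formed by hKGA from L-glutamine (1 mM solution added). Buffer 45 mM KH2PO4 pH 8.2, 0.02% Tween-20; reads at t0 and 30 min RT.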
JMJD2A Tudor inh: qHTS Assay for Inhibitors of JMJD2A-Tudor Domain; Lysine-specific demethylase 4A (Homo sapiens), O75164; AID 504339, 2011; Potency, µM (top dose mostly 114 µM), for the others: top-dose activity change, negative = inhibition, hits mostly inhibitors; 390,000 compounds, 4.4% hits; AlphaScreen JMJD2A-Tudor / H3K4me3 peptide binding; further: potency means the concentration at half of the fitted maximal effect; on the % scale 0 is the no-effect control and ±100 the full control effect; nearly all actives have a fitted effect of over 50% in size
JMJD2E confirm: Confirmation qHTS Assay for Inhibitors of Human Jumonji Domain Containing 2E (JMJD2E); shares compounds with JMJD2A Tudor inh; Potency, µM (highest dose often 56.8 µM), without a hit: at the highest dose activity change, negative = inhibition, most hits filed as inhibitors; AID 2677, 2010; Recombinant JMJD2E, FDH-coupled NADH fluorescence (FDH is formaldehyde dehydrogenase); 140 compounds, 93% hits
FDH counter: Counterscreen for JMJD2E Inhibitors: qHTS Assay for Inhibitors of Formaldehyde Dehydrogenase (FDH) | Potency, µM (highest dose often 56.7 µM), for the others: top-dose activity, negative = inhibition, usual class: inhibitors | 140 compounds, 10% hits | shares compounds with JMJD2A Tudor inh | FDH enzyme assay, NADH fluorescence kinetic
G9a inh-2: qHTS Assay for Inhibitors of Histone Lysine Methyltransferase G9a: Hit Confirmation | shares compounds with JMJD2A Tudor inh | G9a H3K9 monomethylation, AlphaScreen, 2 h | Potency, µM, usual class: inhibitors | 370 compounds, 89% hits | AID 588344, 2011; further: potency means the concentration at half of the fitted maximal effect; nearly all actives have a fitted effect of over 65% in size
RGS4 confirm: qHTS for Inhibitors of Regulator of G Protein Signaling(RGS) 4: Hit Validation. 25 compounds, 80% hits. Potency, µM, actives largely listed as inhibitors. RGS4 GAP activity, Transcreener GDP fluorescence polarization. AID 602388, 2012. shares compounds with JMJD2A Tudor inh
The depositor's hits bear a star; ? = inconclusive; / = no result given; [ ] = dose if it differs, or a comment. Most compounds without a hit are left out; they make up all but 10% or so of the library. The call rests on the fitted dose curve; in most records, active means well fitted curve in the direction sought with a large enough effect; inconclusive means small, poorly fitted or top-dose-only effect, or another doubt; inactive means no such curve, though single readings can be large; an effect the other way counts as inactive or inconclusive.

SMILES	HP1b binding inh	G9a inh-1	BAZ2B block	GLS inh	JMJD2A Tudor inh	G9a inh-2	others
COc1cc(C2Nn3c(nnc3-c3ccccc3OC)S2)ccc1O (stereo not given)	?	0.631µM*	-11.5%	63.9%	2.24µM*	0.252*
CCCCCC(=O)c1ccc(O)cc1O	27.6%	19.7%	-0.5%	-6.4%	-1.4%	/
c1cncc(-c2nc(-c3ccco3)cs2)c1	5.9%	?	?	5.5%	?	10*
O=C(CSc1nnc2c(n1)[nH]c1ccccc12)Nc1ccc2c(c1)OCO2	-1.4%	1.78µM*	-33.2%	-0.4%	-18.5%	1.59*
Cc1cc(C)cc(N2C(=O)CC(Sc3ncn[nH]3)C2=O)c1 (stereo not given)	?	/	-9.4%	6.5%	?	/	JMJD2E confirm=6.31µM*;FDH counter=0.282µM*
COc1ncc(-c2ccc(N3C(c4ccsc4)=Cc4ccccc4C3CC(C)=O)cc2)cn1 (stereo not given)	/	/	/	17.3%	/	/
CCc1ccccc1NC(=O)CN(C)Cc1c(O)ccc2ccccc12	?	1.78µM*	?	-16.5%	56.2µM*	0.399*
Cc1ccc(S(=O)(=O)Nc2cc3c4c(c2)CCN4C(=O)CC3)cc1	34.4%	-4.9%[59 µM]	-4.2%	5.2%	-6.2%	/
CC(C)c1nnc(NC(=O)c2ccc3c(c2)OCO3)s1	19.8%	-43.8%	-17.9%	-8.1%	9.1%	/
Cc1c(C(=O)NCc2ccccc2C(F)(F)F)sc(=O)n1Cc1ccc(F)cc1	/	/	/	0.0%	/	/
CCCc1oc(C(=O)O)cc1CN	38.7%	?	?	-27.9%	-19.4%	/
CN(C)c1ccc(NC(=O)CCSc2nc(-c3ccco3)cc(C(F)(F)F)n2)cc1	-2.6%	0.708µM*	?	6.8%	?	1.26*
COc1ccc(CCN2C(=O)CC(N3CCN(S(=O)(=O)c4ccccc4)CC3)C2=O)cc1OC (stereo not given)	18.9%	-4.8%	-16.8%	-14.3%	0.7%	/
COc1ccc2c(c1)c(=O)c(C(=O)c1ccccc1)cn2Cc1ccc(C)cc1	12.5%	-12.8%	-27.6%	15.2%	-28.4%	/
CC(/C=C/c1ccco1)=N/NC(=O)Cc1cccs1	5.7%	-2.3%[59 µM]	-32.2%	-9.5%	-27.8%	/
Oc1c(CN2CCOCC2)ccc2ccccc12	-30.9%	2.24µM*	-36.4%	3.5%	?	1.26*
CN(C)c1ccc(NC(=O)CN2CCN(S(=O)(=O)c3cc(Cl)ccc3Cl)CC2)cc1	?	1.41µM*	35.5µM*	39.3%	?	4.47*
CCOC(=O)C1=NOC2(C1)C(=O)Nc1ccc(OC)cc12 (stereo not given)	/	/	/	-7.2%	/	/
Nn1c(SCC(=O)Nc2cccnc2Cl)nnc1-c1ccccc1	?	?	6.9%	-23.5%	20µM*	0.796*
COc1ccc(S(=O)(=O)N2CCN(CC(=O)NCCc3cccs3)CC2)cc1	32.4%	?	9.0%	-12.8%	-6.7%	?
CCN(CC)c1ccc(NC(=O)CN2CCN(CC(=O)Nc3ccccc3F)CC2)cc1	-27.8%	?	?	38.1%	?	6.31*
O=C(c1ccc(F)cc1)c1cnc(Nc2ccccc2)s1	37.1%	-23.3%	-16.6%	3.0%	-13.0%	/
COc1ccc2nc(NC(=O)CSc3nc(C)cc(=O)[nH]3)sc2c1	11.1%	2.82µM*	-20.2%	9.8%	13.4%[57.1 µM]	25.1*
CCN1CCN(Cc2ccc(NC(=O)Nc3ccc(SC)cc3)cc2)CC1	-33.9%	?	?	10.2%	?	/
Cc1ccc(C)c(S(=O)(=O)N2CCN(Cc3ccc(O)c4ncccc34)CC2)c1	31.6%	-38.1%	/	0.0%	-14.1%	/	JMJD2E confirm=35.5µM*;FDH counter=?
SMILES	HP1b binding inh	G9a inh-1	BAZ2B block	GLS inh	JMJD2A Tudor inh	G9a inh-2	others
CN(C)CCNC(=O)c1c(O)c2c([nH]c1=O)CCCC2	2.5%	-12.6%[12.7 µM]	-34.6%	11.8%	-13.2%	/
c1ccc2c(NC3CC3)nc(-c3ccoc3)nc2c1	/	4.2%[0.501 µM]	/	/	/	/	RGS4 confirm=?
O=c1[nH]c2cc3c(cc2cc1CN(Cc1cccs1)Cc1nnnn1Cc1ccco1)OCCO3	-24.1%	?	/	5.9%	?	/	RGS4 confirm=9.47*
CC(C(=O)NC(=O)NC1CCCCC1)N1CCN(c2ccc(O)cc2)CC1 (stereo not given)	79.4µM*	1.26µM*	?	-1.1%	22.4µM*	0.564*
CSc1nnc(C2CCCN2)n1C (stereo not given)	27.5%	2.51µM*	17.8µM*	-31.8%	?	4.48*
Cn1c(=O)c2[nH]c(C(O)c3ccc(Cl)cc3)nc2n(C)c1=O (stereo not given)	16.1%	/	/	0.2%	?	/
C=CCn1c(=O)c(C(=O)Nc2ncccc2C)c(O)c2ccccc21	/	/	/	6.1%	/	/
COCc1c(Br)c(C)nc(OCC(=O)N/N=C/c2ccc(C)o2)c1C#N	32.7%	-32.6%	-12.6%	0.6%	-7.7%	/
CCC(=O)Nc1ccc2c(c1)C(=O)c1ccccc1C2=O	5.6%	?	-1.9%	-7.9%	-29.6%	/
NC(=O)c1ccc(-n2nnnc2SCC(=O)c2ccc(O)c(O)c2)cc1	-10.1%	11.2µM*	?	-28.6%	?	/	JMJD2E confirm=7.94µM*;FDH counter=-25.9%
Cc1cccc(C)c1NC(=O)Cn1c(=O)n(Cc2ccco2)c(=O)c2ccc(C(=O)NC3CCCC3)cc21	10.0%	-0.9%[59 µM]	/	4.1%	-12.3%	/
Cn1nnnc1Sc1ncnc2scc(-c3ccccc3Cl)c12	32.3%	9.9%[0.501 µM]	-3.9%	-5.3%	-21.2%	/
O=C(Oc1ccc(Cl)c2cccnc12)N1CCOCC1	37.3%	2.3%[59 µM]	-0.5%	3.8%	-15.7%	/
Oc1ccc2ccccc2c1CNc1cnc2ccccc2c1	-11.7%	1.41µM*	?	/	?	0.502*
